# TDP1 cell noCPT: qHTS for Inhibitors of human tyrosyl-DNA phosphodiesterase 1 (TDP1): qHTS in cells in absence of CPT | DT40 Tdp1-/- hTDP1 cells, no CPT, ATP luminescence, 48 h | 420,000 tested, 15% active | AID 686978, 2013 | Potency, µM (titrated, usually from 46.2 µM), for the others: at the highest dose activity change, negative = growth inhibition, hits mostly inhibitors; further: potency means the concentration at half of the fitted maximal effect; on the % scale 0 is the no-effect control and ±100 the full control effect; nearly all actives have a fitted effect of over 55% in size
#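 Stably hTDP1-transfected Tdp1-null chicken DT40 cells were treated with library compounds minus camptothecin and grown for at least 48 hr at 37 °C, after which cellular ATP was quantified by luminescence.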
# TGFb inhibitor: blocks TGF-b signaling; 410,000 tested, 1.2% active; HepG2 CAGA-GFP TGF-b/SMAD3 reporter, GFP fluorescence, 18 h; TGF-beta stimulated, 500 pg/mL final; Potency, µM (highest dose often 46.1 µM), inactives show at the top dose activity, negative = inhibition, actives largely listed as inhibitors; AID 588855; further: potency means the concentration at half of the fitted maximal effect; on the % scale 0 is the no-effect control and ±100 the full control effect; nearly all actives have a fitted effect of over 65% in size
#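 HEPG2 CAGA-GFP, 1000 cells/well; 2 h settle, 37 C; cpd via pin tool; TGF-b 500 pg/mL final; 18 h, 37 C; GFP imaging ex488/em500-530; %Activity normalised to -TGF-b and +DMSO controls; CRC fit, curve class.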
# TDP1 block: blocks human tyrosyl-DNA phosphodiesterase 1 | AID 485290 | recombinant TDP1, AlphaScreen DNA substrate cleavage | 350,000 tested, 0.28% active | Potency, µM (doses to about 130 µM), for inactives: at the highest dose activity change, negative = inhibition, usual class: inhibitors; further: potency means the concentration at half of the fitted maximal effect; on the % scale 0 is the no-effect control and ±100 the full control effect; nearly all actives have a fitted effect of over 40% in size
# Target sequence (Q9NUW8 whole entry, looked up): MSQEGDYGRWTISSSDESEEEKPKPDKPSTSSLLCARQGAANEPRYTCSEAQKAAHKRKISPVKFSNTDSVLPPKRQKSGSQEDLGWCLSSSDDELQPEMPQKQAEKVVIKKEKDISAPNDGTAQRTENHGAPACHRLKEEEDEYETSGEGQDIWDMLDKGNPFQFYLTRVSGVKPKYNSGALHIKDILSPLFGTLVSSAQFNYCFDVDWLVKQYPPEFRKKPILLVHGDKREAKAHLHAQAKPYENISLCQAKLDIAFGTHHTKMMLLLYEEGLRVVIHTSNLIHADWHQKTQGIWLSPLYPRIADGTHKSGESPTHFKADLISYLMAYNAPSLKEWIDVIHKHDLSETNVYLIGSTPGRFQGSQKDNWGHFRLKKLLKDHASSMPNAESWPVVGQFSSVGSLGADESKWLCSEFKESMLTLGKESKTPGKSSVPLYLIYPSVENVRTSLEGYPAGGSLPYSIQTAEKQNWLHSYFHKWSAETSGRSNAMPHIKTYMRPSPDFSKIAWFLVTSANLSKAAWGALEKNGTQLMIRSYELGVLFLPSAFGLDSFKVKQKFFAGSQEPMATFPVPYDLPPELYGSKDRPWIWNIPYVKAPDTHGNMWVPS
#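 Recombinant human Tdp1 (E. coli-expressed, 1 nM final) preincubated with compounds 15 min at room temperature, then 5'-biotin/3'-phosphotyrosine-FITC DNA substrate (15 nM final) added for 5 min. AlphaScreen beads (10 ug/ml final) added 10 min; cleavage lowers signal.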
# IL1B secr inh: inhibitors of inflammasome signaling (IL-1 beta secretion); THP-1 LPS/ATP IL-1B secretion, AlphaLISA, 16 h; active compounds read low; activity change, % at 57.5 µM; 360,000 tested, 4.7% active; AID 743279; in the data active means activity change below about -50%; inconclusive means mostly about -30% to -49%; further: on the % scale 0 is the no-effect control and ±100 the full control effect
#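 THP-1 cells pretreated 1 hr with compounds (up to 57.5 uM final), then stimulated with LPS (250 ng/mL final) plus ATP (1.25 mM final); secreted IL-1B measured by AlphaLISA after 16 hr, decreased signal indicating inhibition.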
# HepG2 viability: kills HepG2 cells in TGF-b inhibitor counter-screen; Potency, µM (titrated, usually from 46.1 µM), for inactives: at the top dose activity change, negative = cytotoxicity, hits mostly cytotoxic; HepG2 CAGA-GFP viability, ATP luminescence, 18 h; AID 588856; 410,000 tested, 0.76% active; further: potency means the concentration at half of the fitted maximal effect
#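 HepG2 CAGA-GFP cells (1000/well, DMEM with 1% FBS) received compound, then TGF-beta at 500 pg/mL final, and were incubated 18 hours at 37 degrees C. Viability was read by CellTiter-Glo luminescence. Media-only wells were set as complete cell-killing and DMSO as no toxicity.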
# DT40 TDP1 CPT: DT40-hTDP1 cell growth loss with CPT. 420,000 tested, 12% active. AID 686979. chicken DT40 Tdp1-/-;hTDP1 cells + 20 nM CPT, ATP luminescence, 48 h. Potency, µM (top dose mostly 46.2 µM), for the others: at the top dose activity change, negative = growth inhibition, hits mostly inhibitors; further: potency means the concentration at half of the fitted maximal effect; on the % scale 0 is the no-effect control and ±100 the full control effect; nearly all actives have a fitted effect of over 55% in size
#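 Chicken DT40 Tdp1-/- cells stably complemented with human TDP1 were seeded at 400 cells/well in medium containing 20 nM camptothecin, exposed to pin-transferred compounds, and grown at 37 °C for at least 48 hr. Viability was read as ATP luminescence.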
# * hit, by the source's call; i = inactive; ? = inconclusive; / = no result given; [ ] = remark or other dose. Sampled rows, rich in hits. Any-hit rate of the full collection: about 18%. Unless noted, the call rests on the fitted dose curve; in most records, active means well fitted curve in the direction sought with a large enough effect; inconclusive means small, poorly fitted or top-dose-only effect, or another doubt; inactive means no such curve, though single readings can be large; an effect the other way counts as inactive or inconclusive.
SMILES,TDP1 cell noCPT,TGFb inhibitor,TDP1 block,IL1B secr inh,HepG2 viability,DT40 TDP1 CPT
COc1ccc(-c2oc3ncnc(NCCCN4CCOCC4)c3c2-c2ccc(OC)cc2)cc1,18.4µM*,-3.0%,4.2%,?,-5.6%,?
Cc1[nH]n(-c2ccccc2)c(=O)c1/C=N/NC(=O)COc1ccccc1[N+](=O)[O-],4.61µM*,-20.6%,11.0%,208.7,-33.6%,5.8µM*
Cc1cc(N2CCCCC2)nc2ccc(NC(=O)CCC(=O)NCCC(C)C)cc12,-26.6%,?,0.5%,0.7,-21.7%,-29.7%
Cn1c(C(=O)Nc2ccc(OC(F)(F)F)cc2)cc2c(=O)n3ccccc3nc21,?,-0.5%,-2.6%,/,-0.5%,-7.3%
Cc1ccoc1C(=O)N1CCN(C(=O)c2occc2C)CC1,-18.8%,-2.3%,9.1%,-7.5,2.6%,-5.5%
COc1cc(/C=C/C(=O)Nc2cc(C(F)(F)F)ccc2Cl)cc(OC)c1OC,25.9µM*,1.7%,-5.4%,-56.7*,5.1%,?
O=C(NC(c1ccc(Cl)cc1)c1cnccn1)C1CCN(Cc2ccccc2)CC1 (stereo unspecified),?,4.2%,/,-2.1,0.1%,?
COc1ccccc1NC(=O)Nc1ccc(-n2ccc(C(F)(F)F)n2)cc1,25.9µM*,?,2.4%,-71.2*,-27.0%,?
O=C(Nc1nc2ccc(Cl)cc2s1)c1ccc(N2CCCCC2)c([N+](=O)[O-])c1,20.6µM*,0.0%,7.9%,?,2.6%,16.4µM*
Brc1ccc2nc(C3CCCCC3)c(Cc3ccccc3)n2c1,?,?,/,48.8,-17.3%,?
COc1ccccc1N1CCN(C(=O)CSc2ncccc2-c2nc3ccccc3[nH]2)CC1,?,-13.4%,2.2%,0.0,-19.5%,14.6µM*
CC1(C(=O)NCc2cccc3ccccc23)CCN1CCc1ccccc1 (stereo unspecified),18.4µM*,?,/,9.0,-39.8%,?
Cc1ccc(-n2nc3cc(C)c(NC(=O)c4ccc(-c5ccccc5)o4)cc3n2)cc1,-2.9%,5.9%,1.0%[2.28 µM],/,4.4%,-2.0%
COc1ccc(-c2cc3c(=O)n(CC(=O)Nc4cccc(Cl)c4)nc(C)n3n2)cc1,?,-12.3%,0.5%,4.3,4.0%,14.6µM*
COc1ccc(CNc2ccc([N+](=O)[O-])cc2C)cc1,-28.3%,-11.6%,5.6%,-7.9,-1.7%,?
CCN(CC)CCOC(=O)c1ccc(NC(=O)Cn2ncc3c([nH]c4ccc(C)cc43)c2=O)cc1,3.26µM*,21.6%,1.1%,/,-52.8%,4.11µM*
O=C(NCc1ccccc1)C(c1ccc(F)cc1)N1CCN(CCN2CCOCC2)CC1 (stereo unspecified),-5.6%,/,/,11.3,/,-11.3%
CCC(=O)Oc1c(Sc2ccc(Cl)cc2)c(C)nn1C(C)(C)C,-28.6%,-0.7%,5.9%,/,-15.9%,?
CCOC(=O)N1CCN(c2nc(CN3CCCCC3CCO)nc3c(C)cccc23)CC1 (stereo unspecified),-16.5%,/,/,/,/,6.3%
Cc1ccccc1C1CC(c2cccs2)Nc2nnnn21 (stereo unspecified),6.51µM*,-5.1%,5.5%,?,-2.4%,-7.1%
Cc1ccc(OCC(=O)Nc2cccc(S(=O)(=O)NC3=NCCCCC3)c2)cc1C,?,-25.7%,4.3%,16.6,-4.7%,?
COc1ccc([C@H]2C[C@@H](O)[C@H](n3cc(COC(=O)c4ccccc4)nn3)CN2CC2CCCCC2)cc1,?,?,/,-21.5,-99.5%,?
Cc1ccc(CNC(=O)C23CN(Cc4ccccc4)CC2C(c2cccc([N+](=O)[O-])c2)=NO3)cc1 (stereo unspecified),20.6µM*,-14.2%,11.6%,0.0,-28.7%,?
COC(=O)c1ccc(N2CCN(C)CC2)c(NC(=O)c2cc3ccccc3o2)c1,23.1µM*,2.0%,1.0%,8.0,-2.1%,20.6µM*
Cc1[nH]n(-c2ccccc2)c(=O)c1/C=N/N1C(=O)c2ccc3c4c(ccc(c24)C1=O)CC3,18.4µM*,-22.3%,10.3%,-87.8*,-34.0%,?
SMILES,TDP1 cell noCPT,TGFb inhibitor,TDP1 block,IL1B secr inh,HepG2 viability,DT40 TDP1 CPT
COc1ccc(C2SCCN2S(=O)(=O)c2ccc(F)cc2)cc1OC (stereo unspecified),-23.7%,?,2.3%,19.7,-6.5%,-27.8%
CCc1cccc(NS(=O)(=O)c2ccc3c(c2)CC(C)N3C(=O)C2CC2)c1 (stereo unspecified),3.66µM*,7.08µM*,5.1%,/,-29.3%,6.51µM*
COc1cccc(C(O)c2nc(-c3cc(F)cc(F)c3)cs2)c1 (stereo unspecified),?,-8.9%,/,-20.0,-18.1%,20.6µM*
Cc1nn2c(nc(N3CCCCC3)c3ccccc32)c1C=O,?,?,-6.8%,-74.4*,-41.4%,-5.9%
CN(CC(=O)N1CCOCC1)S(=O)(=O)c1ccc2ccccc2c1,0.6%,-5.2%,/,?,-6.1%,-4.7%
CC(C)(C)OC(=O)COc1cc(O)c2c(=O)cc(-c3ccccc3)oc2c1,-27.5%,-22.3%,5.5%,0.0,-22.8%,?
COC(=O)c1c(NC(C)=O)sc(C(=O)Nc2ccccc2C)c1C,14.9%,16.6%,-5.9%,10.5,4.8%,4.3%
CCOCCCNC(=O)CN1N=C(c2ccc(C)cc2)CCC1=O,3.9%,-20.7%,/,1.0,3.1%,-2.6%
CCc1ccc(NC(=O)C2CCN(S(=O)(=O)c3c(C)noc3/C=C/N(C)C)CC2)cc1,9.2µM*,-6.0%,5.2%,-26.7,-4.1%,?
Cc1ccc(NS(=O)(=O)c2ccc(C(=O)N3CCN(S(=O)(=O)c4ccccc4)CC3)cc2)cc1,7.31µM*,-18.3%,1.5%,3.1,-45.1%,11.6µM*
CCOC(=O)/C(=C/c1ccc(OC(=O)c2ccccc2)cc1)C(C)=O,?,-4.9%,5.3%,i,-4.6%,18.4µM*
CCN1c2ccccc2-c2nc3ccccc3n2C1c1cccs1 (stereo unspecified),13µM*,?,-3.0%,20.8,-31.4%,23.1µM*
COc1ccc(C2CC(=O)C3=C(C2)NC(C)=C(C#N)C3c2ccc(N(C)C)cc2)cc1 (stereo unspecified),-21.6%,6.0%,-3.8%,-65.6*,-25.7%,8.2%
COc1ccc(-c2n[nH]c3c2CN(C(=O)c2ccc(OC)c(OC)c2)CC3)cc1,8.2µM*,-8.3%,6.0%,0.7,-7.1%,8.2µM*
CC(=O)NC[C@@H]1CN(c2ccc(N3CCOCC3)c(F)c2)C(=O)O1,/,/,0.0%,/,/,/
CCCn1c(-c2ccc(F)cc2)nc2c(NCCN(C)C)nc(C)nc21,/,/,6.9%,/,/,/
CC(C)CNc1nc(C#N)nc(Nc2ccccc2)n1,/,/,6.2%,/,/,/
